Experimental data published in PubChem BioAssay AID1159580 (chemical genetic matrix, 2015).
Among all 5,500 compounds or so, about 2,000 (36%) were called active. About 18% were inconclusive and are not listed. Cut-off read from the data, not from the text of the source: active = normalized growth mostly below about 0.91 (no sharp cut-off); inconclusive = no clear call, values can overlap the other calls; inactive = mostly above about 0.92. The list shows a part of the results.

Assay: chemical genetic growth profiling, strain panel (AID 1159580);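 note: tested at 20 µM; growth read once vehicle control cultures reached saturation at 30 °C; 1 = growth at the plate median or of vehicle wells; lower values mean less growth of the strain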
Conditions: growth OD

Measured: normalized growth

N#CC(c1ccccc1)N1CCCCC1 (stereo not drawn)
inactive: S. cerevisiae deletion strains, locus YAL013W, strain DEP1, active compounds read low 1.04 | S. cerevisiae deletion strains, locus YBR229C, strain ROT2, active compounds read low 0.995 | S. cerevisiae deletion strains, locus YDL101C, strain DUN1, active compounds read low 1 | S. cerevisiae deletion strains, locus YDL134C, strain PPH21, active compounds read low 0.99 | S. cerevisiae deletion strains, locus YDR150W, strain NUM1, active compounds read low 0.964 | S. cerevisiae deletion strains, locus YEL061C, strain CIN8, active compounds read low 1.02 | S. cerevisiae deletion strains, locus YGR078C, strain PAC10, active compounds read low 1 | S. cerevisiae deletion strains, locus YHR030C, strain SLT2, active compounds read low 1.04 | S. cerevisiae deletion strains, locus YHR087W, strain rtc3, active compounds read low 0.995 | S. cerevisiae deletion strains, locus YJR043C, strain POL32, active compounds read low 0.994 | S. cerevisiae deletion strains, locus YJR075W, strain HOC1, active compounds read low 0.984 | S. cerevisiae deletion strains, locus YKL190W, strain CNB1, active compounds read low 0.99 | S. cerevisiae deletion strains, locus YLR039C, strain RIC1, active compounds read low 0.969 | S. cerevisiae deletion strains, locus YLR058C, strain SHM2 (second series), active compounds read low 0.987 | S. cerevisiae deletion strains, locus YLR085C, strain ARP6, active compounds read low 1.02 | S. cerevisiae deletion strains, locus YLR262C, strain YPT6, active compounds read low 1.02 | S. cerevisiae deletion strains, locus YML094W, strain GIM5, active compounds read low 1.02 | S. cerevisiae deletion strains, locus YMR219W, strain ESC1, active compounds read low 1.01 | S. cerevisiae deletion strains, locus YMR263W, strain SAP30, active compounds read low 1.01 | S. cerevisiae deletion strains, locus YMR307W, strain GAS1, active compounds read low 0.928 | S. cerevisiae deletion strains, locus YNL153C, strain GIM3, active compounds read low 1 | S. cerevisiae deletion strains, locus YNL298W, strain CLA4 (second series), active compounds read low 0.985 | S. cerevisiae deletion strains, locus YNL322C, strain KRE1, active compounds read low 1.01 | S. cerevisiae deletion strains, locus YNR030W, strain Alg12, active compounds read low 1 | S. cerevisiae deletion strains, locus YPL055C, strain LGE1, active compounds read low 1.03 | S. cerevisiae deletion strains, locus YPL241C, strain CIN2, active compounds read low 0.975 | S. cerevisiae deletion strains, locus YPR135W, strain CTF4, active compounds read low 1.19 | S. cerevisiae strains, strain wild type, active compounds read low 0.985
